# CHRM1 agonist – agonists of human M1 muscarinic receptor; P11229; CHO-K1 hM1, Fluo-8 calcium fluorescence, agonist mode; 0% DMSO, 100% acetylcholine EC100; activation, % at 3 µM; actives 0.33% (n = 360,000);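 active = activation above the run's mean compound activation plus 3 SD, cut at about 16% in these data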;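 note: peak over basal fluorescence ratio within a 140 s kinetic read after compound addition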
# Target sequence (P11229 whole entry, looked up): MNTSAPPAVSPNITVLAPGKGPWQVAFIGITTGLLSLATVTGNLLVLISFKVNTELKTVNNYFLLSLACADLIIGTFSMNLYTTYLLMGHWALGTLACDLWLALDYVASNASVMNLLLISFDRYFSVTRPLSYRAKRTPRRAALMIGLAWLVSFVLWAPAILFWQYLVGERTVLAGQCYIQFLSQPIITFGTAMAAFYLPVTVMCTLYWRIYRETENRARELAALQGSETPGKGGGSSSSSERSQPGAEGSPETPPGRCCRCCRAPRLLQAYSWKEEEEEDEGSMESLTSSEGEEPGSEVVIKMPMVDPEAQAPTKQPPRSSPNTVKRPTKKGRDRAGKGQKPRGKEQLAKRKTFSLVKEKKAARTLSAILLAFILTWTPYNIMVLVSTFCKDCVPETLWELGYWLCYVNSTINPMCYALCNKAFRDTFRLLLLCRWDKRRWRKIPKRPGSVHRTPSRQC
# CHRM1 antagonist – blocks human M1 muscarinic receptor. inhibition, % at 3 µM. actives 1.3% (n = 360,000). P11229. CHO-K1 hM1, Fluo-8 calcium fluorescence, ACh EC80 antagonist;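 active = percent inhibition above its own plate's cutoff, namely the mean of that plate's compound wells plus 3 SD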;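 note: peak over basal fluorescence ratio during 140 s after agonist addition; 0% = ACh EC80 plus DMSO and 100% = DMSO alone without agonist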
# CHRM1 PAM – human CHRM1 positive allosteric modulation; P11229; CHO-K1 hM1, Fluo-8 calcium fluorescence, ACh EC20; 0% = ACh EC20, 100% = maximal ACh; activation, % at 3 µM; actives 0.088% (n = 360,000); in the data active = activation above about 19%, passing the limit was not always enough
# CHO-K1 Ca antag – M1 antagonist counterscreen hit in parental CHO-K1 cells; ATP-induced calcium, Fluo-8 fluorescence; inhibition, % at 3 µM; actives 0.6% (n = 360,000); AID 602250;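 active = inhibition above a per-plate cutoff, the plate's mean sample inhibition plus 3 SD, cut at about 24% in these data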;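 note: 0% = DMSO plus EC80 ATP and 100% = DMSO alone without ATP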
# CHO-K1 Ca ag – nonselective activator or artifact in parental CHO-K1 cells; Fluo-8 calcium fluorescence; scaled to maximal ATP response, vehicle zero; activation, % at 3 µM; actives 0.48% (n = 360,000); AID 602248; in the data active = activation above about 15%;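 note: untransfected CHO-K1 host cells lacking M1 receptor as counterscreen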
# M1 PAM parental – counter-screen for M1 PAMs: effect in parental CHO-K1 cells; activation, % at 3 µM; AID 602247; actives 0.02% (n = 360,000); ATP EC20, Fluo-8 calcium fluorescence; 0% at ATP EC20, 100% at ATP max;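 active = activation above the run cutoff, the mean activation of all test compounds plus 3 SD, cut at about 40% in these data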;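 note: peak over basal fluorescence ratio in a 140 s read after ATP addition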
# Starred values were filed as active, the others as inactive; . = no result shown. This is a sample that favours compounds with a hit; in the whole collection about 2.3% have one here.
SMILES,CHRM1 agonist,CHRM1 antagonist,CHRM1 PAM,CHO-K1 Ca antag,CHO-K1 Ca ag,M1 PAM parental
COc1ccc2oc(C(=O)NCC3CCCO3)c(C)c2c1 (centres undefined),-2,-2,4,-4,1,-13
COc1ccccc1NC(=O)CN1CCN(CC(=O)Nc2ccc(OCc3ccccc3)cc2)CC1,0,16*,-12,19,1,-4
COc1ccccc1N1C(=O)c2cccc3c(N(C)CCO)ccc(c23)C1=O,11,-17,8,-1,13,7
CCN(CC)CCNC(=O)C1(O)c2cc(Br)ccc2NC(=O)N1c1c(F)cccc1F (centres undefined),-3,-8,6,0,2,20
CC1(C)CC[C@]2(C(=O)O)CC[C@]3(CO)C(=CCC4[C@@]5(C)C[C@H](O)[C@H](O)[C@@](C)(C(=O)O)C5CC[C@]43C)[C@@H]2C1 (some centres undefined),8,-8,27*,-16,0,1
COc1ccc(N2CCN(C(=O)CC(C)S(=O)(=O)c3ccc4c(c3)NC(=O)CO4)CC2)cc1 (centres undefined),3,9,-9,17,10,-18
CCN1CCN(c2ccc(S(=O)(=O)N3CCCCC3)cc2NC(=O)Cc2ccccc2)CC1,-6,4,1,7,1,-26
CSc1ccc(CN2CCc3c([nH]c4ccccc34)C2)cc1,-7,-9,4,-7,15*,20
COc1cc(/C=C(\C#N)C(=O)c2c[nH]c3ccccc23)cc(OC)c1O,23*,23,-6,14,19*,7
CCNCC(=O)N1c2ccccc2CCc2ccc(NC(=O)OC(C)C)cc21,-8,-18,9,-12,2,20
O=C1c2ccccc2C(=O)N1CN(C(=O)c1ccccc1)c1ccc(O)cc1,-4,5,8,12,22*,6
COC(=O)c1ccc2[nH]c(C)cc(=O)c2c1,-6,69*,-23,-4,1,9
COc1ccc(OCc2n(CC(=O)OC3CC(C)CCC3C(C)C)c3ccccc3[n+]2C)cc1 (centres undefined),-5,39*,-22,8,2,7
C[C@@H]1CN([C@H](C)CO)C(=O)CCCn2cc(nn2)CO[C@H]1CN(C)C(=O)Nc1ccc(C(C)(C)C)cc1,-11,-9,8,6,1,21
C=CCn1c(-c2ccccc2)c[nH]c1=S,-2,-4,6,-12,2,26
CC(=NNc1nc2ccccc2o1)c1cc2ccccc2cn1,-2,3,4,17,2,-5
CN(C)C=Nc1nonc1-c1ccccc1,-4,-6,3,-10,1,2
CCCc1nnc(NC(=O)Cn2c(=O)oc3cc(Br)ccc32)s1,37*,0,-1,-11,17*,22
COC(=O)c1cccc(NC(=O)c2ccc3c(c2)C(=O)N(Cc2cccnc2)C3=O)c1C,1,-17,8,-8,2,12
CCC1CCCCN1CCCNC(=O)CN1C(=O)CSc2ccc(S(=O)(=O)N3CCC(C)CC3)cc21 (centres undefined),-6,39*,-14,-7,0,-4
CC(C)C[C@H]1CN([C@@H](Cc2ccccc2)CN2CCC[C@H]2CN2C(=O)C(=O)NC[C@@H]2Cc2ccccc2)C(=O)C(=O)N1CCc1ccccc1,.,.,.,-12,2,9
COc1cc(NS(=O)(=O)c2ccc(NC(=O)c3cccnc3)cc2)ncn1,1,-8,7,7,0,-26
C[C@@]12C(=O)Nc3ccc(F)cc3C(=O)N1[C@H]1c3cc(Cl)ccc3OC[C@@H]1[C@@H]2c1ccccc1,-5,21,-16,-23,1,22
COc1ccc(NC(=O)c2cccc(N3C(=O)C4C5C=CC(C6CC56)C4C3=O)c2)c(OC)c1 (centres undefined),5,1,-4,-3,18*,16
CCOC(=O)C1=C(COC(=O)/C=C/c2cccc(OC)c2OC)NC(=O)NC1C (centres undefined),1,17,-4,9,8,-5
Cc1ccc(Sc2ncccc2C(=O)NCc2cc([N+](=O)[O-])ccc2O)cc1C,3,4,-4,-17,14,-2
Cc1cccn2c(=O)nc(SCC(=O)N3CCC(Cc4ccccc4)CC3)nc12,20*,14,-3,2,3,-12
O=C(CCc1ccccn1)N1CCCC(Nc2cccc(F)c2)C1 (centres undefined),27*,-1,8,-2,1,12
CN(C(=O)c1ccc(NC(=O)Cc2ccc(NC(=O)C3CCN(C(=O)C4CC4)CC3)cc2)cc1)C1CCCC1,4,-27,27*,-9,1,4
CC(C)=CCCC(C)CN(C)CCc1ccccn1 (centres undefined),-8,42*,-19,-3,0,-7

# High-throughput results from PubChem.
